Measurements taken from the antibiotic and cytotoxicity screens of Wong et al. (2023).
Screen size: about 39,000 compounds; about 1,500 (3.8%) were called active. This is one part of a sample in which actives are shown more often than they occur.

Test system: HSkMC (human skeletal muscle cells)
Experiment: cytotoxicity call (relative viability < 0.9)
Settings: 10 µM

| Compound | cytotoxicity call |
| --- | --- |
| CN1CCN(C(=O)[C@H]2C[C@H]3CN(c4ncc(F)cn4)C[C@@H]3N2C)CC1 | inactive |
| COCC#Cc1ccc([C@H]2[C@@H](CO)N3C(=O)CN(C(=O)c4cccnc4)C[C@@H]23)cc1 | inactive |
| Cc1ccc(S(=O)(=O)Nc2ccc3c(c2)C(=O)N([C@@H](C)CO)C[C@H](C)[C@@H](CN(C)Cc2ccc(C(F)(F)F)cc2)OCCCC[C@@H](C)O3)cc1 | active |
| CN(C)C1CCN(C(=O)c2cnc(-c3noc4cc(-c5cccc(C(F)(F)F)c5)ccc34)s2)CC1 | active |
| COc1ccc(CN(C)C[C@H]2OCCCC[C@@H](C)Oc3ccc(NC(=O)Nc4ccc(F)cc4)cc3C(=O)N([C@H](C)CO)C[C@H]2C)cc1 | active |
| CC[C@@H](C)SSc1ncc[nH]1 | active |
| C[C@@H]1CN([C@@H](C)CO)C(=O)Cc2cc(NC(=O)Nc3ccc4c(c3)OCO4)ccc2O[C@H]1CN(C)Cc1ccc(-c2ccccc2)cc1 | inactive |
| O=C1N[C@@H](c2ccccc2)COCc2cn(nn2)CC[C@H](Cc2ccc(C(F)(F)F)cc2)C(=O)N[C@@H](c2ccccc2)COCc2cn(nn2)CC[C@@H]1Cc1ccc(C(F)(F)F)cc1 | inactive |
| C[C@H]1CN([C@@H](C)CO)C(=O)Cc2cc(NS(=O)(=O)c3cccs3)ccc2O[C@@H]1CN(C)Cc1ccc(Cl)c(Cl)c1 | inactive |
| COc1ccc(NC(=O)Nc2ccc3c(c2)CC(=O)N([C@@H](C)CO)C[C@@H](C)[C@H](CN(C)CC2CCCCC2)O3)cc1 | inactive |
| CCC(=O)N(C)C[C@@H]1Oc2ncc(C#C[C@H](C)O)cc2C(=O)N([C@H](C)CO)C[C@H]1C | inactive |
| Cc1noc(C)c1NC(=O)Nc1ccc2c(c1)CC(=O)N([C@H](C)CO)C[C@@H](C)[C@@H](CN(C)C(=O)Nc1cccc3ccccc13)O2 | inactive |
| COc1cccc(-n2cc(C(=O)NO)nn2)c1 | inactive |
| C[C@H](CO)N1C[C@H](C)[C@H](CN(C)Cc2ccc(Cl)c(Cl)c2)Oc2ccc(NC(=O)Cn3cnnn3)cc2C1=O | inactive |
| CC(C)CC#Cc1ccc2c(c1)O[C@H](CN(C)S(=O)(=O)c1cccc(F)c1)[C@H](C)CN([C@@H](C)CO)S2(=O)=O | inactive |
| O=C(C[C@H]1CC[C@H]2[C@@H](COC[C@H](O)CN2C(=O)Nc2cccc(F)c2)O1)NCCCN1CCOCC1 | inactive |
| C[C@@H]1CCCCO[C@@H](CN(C)C(=O)c2ccccc2)[C@H](C)CN([C@H](C)CO)C(=O)c2cc(NC(=O)Nc3cccc4ccccc34)ccc2O1 | inactive |
| C[C@H]1CN([C@@H](C)CO)C(=O)c2cc(NC(=O)C3CC3)ccc2O[C@H]1CN(C)Cc1ccc(Oc2ccccc2)cc1 | inactive |
| C[C@@H]1CN([C@H](C)CO)C(=O)Cc2cc(NC(=O)Nc3ccccc3)ccc2O[C@@H]1CN(C)Cc1ccc(Cl)c(Cl)c1 | active |
| C[C@H]1CN([C@@H](C)CO)C(=O)Cc2cc(NC(=O)Cn3cnnn3)ccc2O[C@H]1CN(C)Cc1ccccc1 | inactive |
| Cc1noc(C)c1NC(=O)N(C)C[C@@H]1Oc2ccc(NC(=O)Cn3cnnn3)cc2CC(=O)N([C@@H](C)CO)C[C@H]1C | inactive |
| C[C@H]1CCCCO[C@H](CN(C)C(=O)Nc2cccc3ccccc23)[C@@H](C)CN([C@@H](C)CO)C(=O)c2cc(NS(=O)(=O)c3cccs3)ccc2O1 | inactive |

| Compound | cytotoxicity call |
| --- | --- |
| C[C@@H]1CN([C@H](C)CO)C(=O)Cc2cc(NC(=O)C3CCCCC3)ccc2O[C@@H]1CN(C)Cc1ccc(Oc2ccccc2)cc1 | active |
| C[C@H](CO)N1C[C@H](C)[C@H](CN(C)Cc2ccc(Oc3ccccc3)cc2)Oc2ccc(NS(=O)(=O)c3ccccc3)cc2C1=O | inactive |
| CC(=O)N[C@@H](Cc1ccccc1)C(=O)NN | inactive |
| C[C@@H]1CN([C@@H](C)CO)C(=O)Cc2cc(NS(=O)(=O)c3ccccc3)ccc2O[C@H]1CN(C)Cc1ccc(-c2ccccc2)cc1 | inactive |
| C[C@H](CO)N1C[C@H](C)[C@@H](CN(C)C(=O)Nc2ccc(F)cc2)Oc2ccc(NC(=O)Cn3cnnn3)cc2C1=O | inactive |
| C[C@@H]1CN([C@@H](C)CO)C(=O)c2cc(NC(=O)C3CCCCC3)ccc2O[C@@H](C)CCCCO[C@H]1CN(C)Cc1ccc2c(c1)OCO2 | inactive |
| C[C@H]1CCCCO[C@@H](CN(C)C(=O)NC2CCCCC2)[C@@H](C)CN([C@@H](C)CO)C(=O)c2cc(NC(=O)Nc3ccc(C(F)(F)F)cc3)ccc2O1 | inactive |
| COc1ccc(NC(=O)Nc2ccc3c(c2)C(=O)N([C@@H](C)CO)C[C@@H](C)[C@H](CN(C)Cc2ccc(C(F)(F)F)cc2)O3)cc1 | inactive |
| C[C@H]1CN([C@@H](C)CO)C(=O)c2cc(NS(=O)(=O)c3ccc(F)cc3)ccc2O[C@H]1CN(C)S(=O)(=O)c1cccs1 | inactive |
| C[C@H]1CN([C@@H](C)CO)C(=O)Cc2cc(NC(=O)c3ccncc3)ccc2O[C@@H]1CN(C)S(=O)(=O)c1ccc(Cl)cc1 | inactive |
| CCN(CC)CCOc1ccc2c(c1)C(=O)c1cc(OCCN(CC)CC)ccc1-2 | inactive |
| O=C(C[C@@H]1C[C@H]2c3cc(NC(=O)Nc4ccccc4F)ccc3O[C@H]2[C@@H](CO)O1)NCc1ccc(Oc2ccccc2)cc1 | inactive |
| COc1ccc(NC(=O)Nc2ccc3c(c2)C(=O)N([C@@H](C)CO)C[C@@H](C)[C@H](CN(C)C(=O)Nc2c(C)noc2C)OCCCC[C@H](C)O3)cc1 | inactive |
| c1ccc(-c2nn(-c3ccccc3)c3c2cnc2ccccc23)cc1 | inactive |
| COc1ccc(S(=O)(=O)N(C)C[C@H]2Oc3c(NC(=O)c4cc(C)nn4C)cccc3C(=O)N([C@H](C)CO)C[C@@H]2C)cc1 | inactive |
| C[C@H](CO)N1C[C@H](C)[C@@H](CN(C)S(=O)(=O)c2ccc(Oc3ccccc3)nc2)OCc2cn(nn2)CCCC1=O | inactive |
| C[C@@H]1CN([C@H](C)CO)C(=O)c2cc(NC(=O)Nc3cccc4ccccc34)ccc2O[C@@H]1CN(C)C(=O)Nc1cccc2ccccc12 | active |
| C[C@H](CO)N1C[C@H](C)[C@H](CN(C)S(C)(=O)=O)Oc2ccc(NC(=O)C3CCCCC3)cc2CC1=O | inactive |
| COc1ccc(NC(=O)Nc2ccc3c(c2)C(=O)N([C@@H](C)CO)C[C@@H](C)[C@@H](CN(C)Cc2ccccc2)OCCCC[C@@H](C)O3)cc1 | inactive |
| C[C@H](CO)N1C[C@H](C)[C@H](CN(C)C(=O)Nc2ccc3c(c2)OCO3)Oc2c(NC(=O)C3CC3)cccc2C1=O | inactive |
| COc1ccc(S(=O)(=O)Nc2ccc3c(c2)CC(=O)N([C@@H](C)CO)C[C@@H](C)[C@@H](CN(C)S(=O)(=O)c2c(C)noc2C)O3)cc1 | inactive |
| C[C@@H]1CCCCO[C@H](CN(C)Cc2ccc(C(=O)O)cc2)[C@@H](C)CN([C@H](C)CO)C(=O)c2cc(NC(=O)Nc3ccc4c(c3)OCO4)ccc2O1 | inactive |

| Compound | cytotoxicity call |
| --- | --- |
| Cc1noc(C)c1NC(=O)N(C)C[C@H]1Oc2ccc(NC(=O)C3CC3)cc2CC(=O)N([C@@H](C)CO)C[C@H]1C | inactive |
| C[C@H]1CN([C@@H](C)CO)C(=O)CCCn2nncc2CO[C@@H]1CN(C)C(=O)Nc1ccc(N2CCCCC2)cc1 | inactive |
| COc1ccc(NC(=O)Nc2ccc3c(c2)C(=O)N([C@H](C)CO)C[C@H](C)[C@@H](CN(C)Cc2ccc(Cl)c(Cl)c2)OCCCC[C@@H](C)O3)cc1 | inactive |
| C[C@@H]1CN([C@@H](C)CO)S(=O)(=O)c2ccc(C#CC3(O)CCCC3)cc2O[C@H]1CN(C)C(=O)Nc1ccc(F)cc1 | inactive |
| Cc1noc(C)c1S(=O)(=O)Nc1ccc2c(c1)CC(=O)N([C@H](C)CO)C[C@H](C)[C@@H](CN(C)S(C)(=O)=O)O2 | inactive |
| C[C@@H]1CN([C@H](C)CO)C(=O)c2cc(NC(=O)Nc3ccc(C(F)(F)F)cc3)ccc2O[C@@H](C)CCCCO[C@H]1CN(C)Cc1ccccc1 | active |
| COc1cccc(CNC(=O)c2cc3c(c(-c4cccc(-c5ccc(C#N)cc5)c4)n2)[C@@H](CCO)N([S@](=O)C(C)(C)C)C3)c1 | active |
| Cc1nc2ccccc2n1Cc1ccc(Cl)cc1 | inactive |
| O=C(C[C@@H]1CC=CCC[C@H](Cc2ccc(F)cc2)C(=O)OC[C@@H](Cc2c[nH]c3ccccc23)NC1=O)N[C@@H](CO)Cc1ccccc1 | inactive |
| O=C(O)[C@H]1C[C@H]2C(=O)NCC(=O)N2[C@H]1c1ccc(O)cc1 | inactive |
| CS(=O)(=O)Nc1ccc2c(c1)[C@H]1C[C@H](CC(=O)NCc3ccc(-c4ccccc4)cc3)O[C@@H](CO)[C@H]1O2 | inactive |
| C[C@@H]1CCCCO[C@H](CN(C)C(=O)Cc2ccccc2)[C@@H](C)CN([C@H](C)CO)C(=O)c2cc(NC(=O)Nc3ccc(C(F)(F)F)cc3)ccc2O1 | inactive |
| C[C@@H]1CN([C@@H](C)CO)S(=O)(=O)c2ccc(-c3cccnc3)cc2O[C@H]1CN(C)CC1CCOCC1 | inactive |
| COCC(=O)N(C)C[C@H]1Oc2cc(C#CCN(C)C)ccc2S(=O)(=O)N([C@H](C)CO)C[C@H]1C | inactive |
| COc1ccc(S(=O)(=O)N(C)C[C@@H]2Oc3ccc(NC(=O)Nc4ccc(Cl)c(Cl)c4)cc3CC(=O)N([C@@H](C)CO)C[C@@H]2C)cc1Cl | active |
| C[C@H](CO)N1C[C@H](C)[C@H](CN(C)CC2CCCCC2)OCCCC[C@H](C)Oc2ccc(NC(=O)Nc3ccc(F)cc3)cc2C1=O | active |
| C[C@H](CO)N1C[C@H](C)[C@H](CN(C)Cc2ccncc2)Oc2ccc(NC(=O)Nc3cccc4ccccc34)cc2CC1=O | active |
| Cc1ccc(S(=O)(=O)N(C)C[C@@H]2Oc3ccc(NC(=O)CCCN(C)C)cc3CC(=O)N([C@@H](C)CO)C[C@H]2C)cc1 | inactive |
| COc1ccc(S(=O)(=O)Nc2ccc3c(c2)C(=O)N([C@H](C)CO)C[C@@H](C)[C@@H](CN(C)S(C)(=O)=O)O3)cc1 | inactive |
| C[C@@H]1CCCCO[C@@H](CN(C)CC2CC2)[C@H](C)CN([C@H](C)CO)C(=O)c2cc(NC(=O)Cc3ccccc3)ccc2O1 | inactive |
| C[C@H](CO)N1C[C@H](C)[C@H](CN(C)C(=O)Nc2ccccc2)Oc2ncc(-c3cccc(C(F)(F)F)c3)cc2C1=O | inactive |
| C[C@@H]1CN([C@H](C)CO)C(=O)c2cc(NC(=O)Nc3ccc(C(F)(F)F)cc3)ccc2O[C@@H](C)CCCCO[C@H]1CN(C)Cc1ccc(C(F)(F)F)cc1 | active |
